Inconclusive results are not listed. The source made the active and inactive calls. Unless noted, calls follow the shape of the dose curve; as a rule, active = well fitted curve in the direction sought with a large enough effect in the repeat runs; inconclusive = weak or mixed curves; inactive = no such curve, though single readings can be large; an effect the other way counts as inactive or inconclusive.
target: Estrogen receptor (Homo sapiens) (UniProt P03372); experiment: qHTS assay to identify small molecule agonists of the estrogen receptor alpha (ER-alpha) signaling pathway using the BG1 cell line (AID 743079); conditions: BG1Luc4E2 cells, ERE-luciferase agonist, 22 h; at 95 µM (top of the series); also: nearly all actives have a fitted effect of over 20% in size
Sequence (P03372 whole entry, looked up): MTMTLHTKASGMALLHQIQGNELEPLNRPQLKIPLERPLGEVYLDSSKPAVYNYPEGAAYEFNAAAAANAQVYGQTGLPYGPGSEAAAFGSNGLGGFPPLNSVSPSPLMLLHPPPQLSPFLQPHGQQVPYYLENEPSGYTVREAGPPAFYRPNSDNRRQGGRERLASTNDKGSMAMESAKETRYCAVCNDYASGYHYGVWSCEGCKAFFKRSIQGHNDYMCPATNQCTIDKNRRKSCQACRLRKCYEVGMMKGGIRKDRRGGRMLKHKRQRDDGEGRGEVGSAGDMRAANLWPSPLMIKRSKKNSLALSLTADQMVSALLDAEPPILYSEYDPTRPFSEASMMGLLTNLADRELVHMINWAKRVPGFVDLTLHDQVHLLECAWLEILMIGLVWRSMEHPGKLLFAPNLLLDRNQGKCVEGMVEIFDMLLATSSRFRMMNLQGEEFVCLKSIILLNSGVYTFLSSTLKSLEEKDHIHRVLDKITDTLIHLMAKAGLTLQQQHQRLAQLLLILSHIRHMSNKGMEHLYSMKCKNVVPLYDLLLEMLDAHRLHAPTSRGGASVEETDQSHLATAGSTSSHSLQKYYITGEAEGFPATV
% is scaled to controls: 0 for no effect and ±100 for the full control effect.

Row | SMILES | activation
1 | O=C(Cl)C(Cl)(Cl)Cl | 9.01% (inactive)
2 | CC[C@H](O)C(C[C@H](C)N(C)C)(c1ccccc1)c1ccccc1 | -12.1% (inactive)
3 | O=C(Cl)OCc1ccccc1 | -4.92% (inactive)
4 | C[C@H](CN1CCOCC1)C(C(=O)N1CCCC1)(c1ccccc1)c1ccccc1 | -2.63% (inactive)
5 | O=C(Cl)/C=C/C(=O)Cl | 5.56% (inactive)

test system: not listed separately; experiment: qHTS assay to identify small molecule antagonists of the estrogen receptor alpha (ER-alpha) signaling pathway using the BG1 cell line (AID 743080; calls by dose curve;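 also: BG1 cells stimulated with 17beta-estradiol alongside compound; nearly all actives have a fitted effect of over 25% in size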); conditions: BG1Luc4E2 ERE-luciferase antagonist mode, luminescence; series mostly up to 70.3 µM; activity change, negative = inhibition: at the top concentration
Procedure, shortened: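 BG1-Luc-4E2 cells (endogenous full-length ER-alpha, 4xERE luciferase) hormone-starved 5 days in charcoal-stripped FBS, plated 4,000/well for 24 h, then compound plus 17beta-estradiol for 21.5 h at 37 C; ONE-Glo luminescence read.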

Row | SMILES | activity change, negative = inhibition
6 | O=C(NC(=O)c1c(F)cccc1F)Nc1cc(Cl)c(F)c(Cl)c1F | -3.87% (inactive)
7 | O=C(Cl)C(Cl)(Cl)Cl | -0.12% [at 95 µM] (inactive)
8 | CN(C)CCN(C)C | -1.46% (inactive)
9 | C=C(Cl)CCl | -6.94% (inactive)
10 | O=C(Cl)C(Cl)Cl | 1.16% (inactive)
11 | Brc1c(Br)c(Br)c(Br)c(Br)c1Br | 17.5% [at 8.47 µM] (inactive)
12 | CCNc1nc(Cl)nc(NC(C)(C)C)n1 | 7.15% (inactive)
13 | CC[C@H](O)C(C[C@H](C)N(C)C)(c1ccccc1)c1ccccc1 | 3.15% [at 95 µM] (inactive)
14 | N#CN=C1SCCN1Cc1ccc(Cl)nc1 | 12% (inactive)
15 | CC(C)(N)Cc1ccc(Cl)cc1 | -4.03% (inactive)
16 | CC(C)(O)C(Cl)(Cl)Cl | -0.427% (inactive)
17 | C#CCOC(=O)/C=C(C)/C=C/CC(C)CCCC(C)C (stereo not given) | -4.63% (inactive)
18 | CCOc1cc(OP(=S)(OC)OC)nc(CC)n1 | 6.84% (inactive)
19 | CCC(C(N)=O)N1CCCC1=O (stereo not given) | 14.6% (inactive)
20 | CCN[C@H](C)Cc1cccc(C(F)(F)F)c1 | 6.26% (inactive)
21 | CCN(CCO)CCn1c(Cc2ccccc2)nc2c1c(=O)n(C)c(=O)n2C | 0.773% (inactive)
22 | O=C(Cl)OCc1ccccc1 | -5.11% [at 95 µM] (inactive)
23 | CCNP(=S)(OC)O/C(C)=C/C(=O)OC(C)C (stereo not given) | -0.257% (inactive)
24 | CN(C)C1CCCCC1 | 5.16% (inactive)
25 | CN1C(=O)COc2c(C(=O)NC3CN4CCC3CC4)cc(Cl)cc21 (stereo not given) | 20.8% (inactive)
26 | C[C@H](CN1CCOCC1)C(C(=O)N1CCCC1)(c1ccccc1)c1ccccc1 | -0.227% [at 95 µM] (inactive)
27 | O=C(Cl)/C=C/C(=O)Cl | 2.83% [at 95 µM] (inactive)

test system: not listed separately; experiment: qHTS assay to identify small molecule antagonists of the estrogen receptor alpha (ER-alpha) signaling pathway using the BG1 cell line - cell viability counter screen (AID 743081); conditions: BG1Luc4E2 viability, CellTiter-Fluor, 22 h; series mostly up to 70.3 µM; activity change, negative = cytotoxicity: at the top concentration;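 also: compound given together with 17beta-estradiol as the ER stimulus; nearly all actives have a fitted effect of over 45% in size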

Row | SMILES | activity change, negative = cytotoxicity
28 | O=C(NC(=O)c1c(F)cccc1F)Nc1cc(Cl)c(F)c(Cl)c1F | 10% (inactive)
29 | Cc1ccc2cc(C)ccc2c1 | -4.42% (inactive)
30 | c1ccc2c(c1)CCNC2 | -4.67% [at 95 µM] (inactive)
31 | O=C(Cl)C(Cl)(Cl)Cl | 5.65% [at 95 µM] (inactive)
32 | CN(C)CCN(C)C | 23.4% (inactive)
33 | C=C(Cl)CCl | -1.52% (inactive)
34 | CC(Cc1ccccc1)NCCn1cnc2c1c(=O)n(C)c(=O)n2C (stereo not given) | -0.0599% (inactive)
35 | C=CC=O | 0.619% [at 95 µM] (inactive)
36 | CCCCCCCCBr | -2.05% (inactive)
37 | O=C(Cl)C(Cl)Cl | -4.13% (inactive)
38 | Brc1c(Br)c(Br)c(Br)c(Br)c1Br | 9.59% [at 8.47 µM] (inactive)
39 | CCNc1nc(Cl)nc(NC(C)(C)C)n1 | 14.3% (inactive)
40 | CC[C@H](O)C(C[C@H](C)N(C)C)(c1ccccc1)c1ccccc1 | 11.8% [at 95 µM] (inactive)
41 | N#CN=C1SCCN1Cc1ccc(Cl)nc1 | 17.4% (inactive)
42 | CC(C)(N)Cc1ccc(Cl)cc1 | -1.37% (inactive)
43 | C=CCN1CC[C@]23CCCC[C@H]2[C@H]1Cc1ccc(O)cc13 | 1.65% (inactive)
44 | COc1ccc2c(C(=O)c3ccc(Cl)cc3)c(C)n(CC(=O)O)c2c1 | 8.84% (inactive)

Row | SMILES | activity change, negative = cytotoxicity
45 | CCC(=O)OC1(c2ccccc2)CCN(C)CC1 | -20.4% [at 95 µM] (inactive)
46 | C=C1CC[C@@]2(O)[C@H]3Cc4ccc(O)c5c4[C@@]2(CCN3CC2CC2)[C@H]1O5 | -9.29% (inactive)
47 | C=C(Cl)CSC(=S)N(CC)CC | -0.995% [at 95 µM] (inactive)
48 | C#CCOC(=O)/C=C(C)/C=C/CC(C)CCCC(C)C (stereo not given) | -12.8% (inactive)
49 | CCOc1cc(OP(=S)(OC)OC)nc(CC)n1 | -1.82% (inactive)
50 | CCC1(c2ccccc2)C(=O)N(COC)C(=O)N(COC)C1=O | 6.47% (inactive)
51 | CCC(C(N)=O)N1CCCC1=O (stereo not given) | 2.61% (inactive)
52 | N#CC(Br)(Br)C(N)=O | -1.51% (inactive)
53 | NNCc1ccccc1 | -2.39% [at 95 µM] (inactive)
54 | C[N+]1(C)CCCCC1 | 14% (inactive)
55 | CCN[C@H](C)Cc1cccc(C(F)(F)F)c1 | -1.9% (inactive)
56 | O=C(Cl)OCc1ccccc1 | 1.95% [at 95 µM] (inactive)
57 | CCNP(=S)(OC)O/C(C)=C/C(=O)OC(C)C (stereo not given) | -4% (inactive)
58 | CN(C)C1CCCCC1 | 7.41% (inactive)
59 | CON(C)C(=O)Nc1ccc(Br)c(Cl)c1 | -1.47% (inactive)
60 | COC1=CC(=O)O[C@@H](/C=C/c2ccccc2)C1 | 4.14% [at 95 µM] (inactive)
61 | O=C(Cl)/C=C/C(=O)Cl | 1.21% [at 95 µM] (inactive)

target: Aromatase (Homo sapiens) (UniProt P11511); experiment: qHTS assay to identify aromatase inhibitors (AID 743083); conditions: MCF-7 aro ERE, testosterone-driven ERE luciferase, 24 h; series mostly up to 70.3 µM; activity, negative = inhibition: at the top concentration; also: nearly all actives have a fitted effect of over 55% in size; also: potency is read from the fitted curve at half-maximal effect
Sequence (P11511 whole entry, looked up): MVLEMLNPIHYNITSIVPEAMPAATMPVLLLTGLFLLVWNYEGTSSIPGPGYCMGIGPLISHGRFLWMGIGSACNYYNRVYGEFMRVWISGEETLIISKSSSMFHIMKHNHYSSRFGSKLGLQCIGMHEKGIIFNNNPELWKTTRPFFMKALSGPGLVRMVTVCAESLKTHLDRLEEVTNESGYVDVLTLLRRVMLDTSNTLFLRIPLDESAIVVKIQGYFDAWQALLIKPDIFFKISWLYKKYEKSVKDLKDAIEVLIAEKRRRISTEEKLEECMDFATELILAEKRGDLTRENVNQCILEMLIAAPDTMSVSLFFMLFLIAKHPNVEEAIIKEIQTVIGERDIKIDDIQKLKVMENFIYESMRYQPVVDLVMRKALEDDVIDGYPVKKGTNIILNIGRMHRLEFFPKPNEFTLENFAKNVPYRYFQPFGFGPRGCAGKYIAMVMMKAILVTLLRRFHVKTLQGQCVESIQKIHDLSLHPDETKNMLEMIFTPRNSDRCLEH

Row | SMILES | activity, negative = inhibition | Potency
62 | O=C(NC(=O)c1c(F)cccc1F)Nc1cc(Cl)c(F)c(Cl)c1F | 11.7% (inactive) | –
63 | Cc1ccc2cc(C)ccc2c1 | 10.1% (inactive) | –
64 | c1ccc2c(c1)CCNC2 | 1.12% [at 95 µM] (inactive) | –
65 | O=C(Cl)C(Cl)(Cl)Cl | -0.568% [at 95 µM] (inactive) | –
66 | CN(C)CCN(C)C | 0.0584% (inactive) | –
67 | CCC1(c2cccc(O)c2)CCCCN(C)C1 (stereo not given) | 5.19% [at 32.5 µM] (inactive) | –
68 | C=C(Cl)CCl | -0.0381% (inactive) | –
69 | CC(Cc1ccccc1)NCCn1cnc2c1c(=O)n(C)c(=O)n2C (stereo not given) | -18% (inactive) | –
70 | C=CC=O | -11.1% [at 95 µM] (inactive) | –
71 | CCCCCCCCBr | 1.72% (inactive) | –
72 | O=C(Cl)C(Cl)Cl | 4.47% (inactive) | –
73 | Brc1c(Br)c(Br)c(Br)c(Br)c1Br | 14.6% [at 8.47 µM] (inactive) | –
74 | CCNc1nc(Cl)nc(NC(C)(C)C)n1 | -10.8% (inactive) | –
75 | CC[C@H](O)C(C[C@H](C)N(C)C)(c1ccccc1)c1ccccc1 | -1.88% [at 95 µM] (inactive) | –
76 | N#CN=C1SCCN1Cc1ccc(Cl)nc1 | 6.43% (inactive) | –
77 | CC(C)(N)Cc1ccc(Cl)cc1 | 1.35% (inactive) | –
78 | C=CCN1CC[C@]23CCCC[C@H]2[C@H]1Cc1ccc(O)cc13 | -2.44% (inactive) | –
79 | COc1ccc2c(C(=O)c3ccc(Cl)cc3)c(C)n(CC(=O)O)c2c1 | -2.33% (inactive) | –
80 | CC(C)(O)C(Cl)(Cl)Cl | -8.27% (inactive) | –
81 | CCC(=O)OC1(c2ccccc2)CCN(C)CC1 | -0.767% [at 95 µM] (inactive) | –

Row | SMILES | activity, negative = inhibition | Potency
82 | C=C1CC[C@@]2(O)[C@H]3Cc4ccc(O)c5c4[C@@]2(CCN3CC2CC2)[C@H]1O5 | 0.289% (inactive) | –
83 | C=C(Cl)CSC(=S)N(CC)CC | – | 26.6 µM (active)
84 | C#CCOC(=O)/C=C(C)/C=C/CC(C)CCCC(C)C (stereo not given) | -3.72% (inactive) | –
85 | CCOc1cc(OP(=S)(OC)OC)nc(CC)n1 | -0.272% (inactive) | –
86 | CCC1(c2ccccc2)C(=O)N(COC)C(=O)N(COC)C1=O | -4.89% (inactive) | –
87 | CCC(C(N)=O)N1CCCC1=O (stereo not given) | 4.89% (inactive) | –
88 | NNCc1ccccc1 | 51.4% [at 95 µM] (inactive) | –
89 | C[N+]1(C)CCCCC1 | -0.251% (inactive) | –
90 | CCc1cc(OC)c(C[C@H](C)N)cc1OC | -4.83% [at 95 µM] (inactive) | –
91 | CCN[C@H](C)Cc1cccc(C(F)(F)F)c1 | -3.19% (inactive) | –
92 | CCN(CCO)CCn1c(Cc2ccccc2)nc2c1c(=O)n(C)c(=O)n2C | 4.71% (inactive) | –
93 | O=C(Cl)OCc1ccccc1 | -0.067% [at 95 µM] (inactive) | –
94 | CCNP(=S)(OC)O/C(C)=C/C(=O)OC(C)C (stereo not given) | -11.9% (inactive) | –
95 | CN(C)C1CCCCC1 | 9.64% (inactive) | –
96 | CON(C)C(=O)Nc1ccc(Br)c(Cl)c1 | 38.4% (inactive) | –
97 | CN1C(=O)COc2c(C(=O)NC3CN4CCC3CC4)cc(Cl)cc21 (stereo not given) | 5.7% (inactive) | –
98 | C[C@H](CN1CCOCC1)C(C(=O)N1CCCC1)(c1ccccc1)c1ccccc1 | -7.82% [at 95 µM] (inactive) | –
99 | COC1=CC(=O)O[C@@H](/C=C/c2ccccc2)C1 | 40.7% [at 95 µM] (inactive) | –
100 | O=C(Cl)/C=C/C(=O)Cl | 5.81% [at 95 µM] (inactive) | –
